Assay results taken from PubChem BioAssay (EPA / NIEHS).
“And” between values parts separate entries of the source, which are not always exact repeats. Equal entries are not always repeated. Results filed as inconclusive are left out. More than one record can exist for a structure, and the calls need not agree. The source made the active and inactive calls. The calls were made as follows, unless noted: active = hit-call score of the fitted dose curve at least 0.9, where 1 is the maximum; inactive = score below 0.9.

Tests used:
[1] = ATG_NFI_CIS: Attagene CIS-FACTORIAL HepG2 Assay for human Nuclear Factor I (NFI) (AID 2282989); details: HepG2 cis-regulatory reporter, NFI response element transcription; actives raise or lower the signal
How it was run: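 Cells: human liver HepG2, transiently transfected with promoter-regulated reporter transcription units. Exposure 24 h. Detection: fluorescent RT-PCR products separated by capillary electrophoresis, normalised to DMSO negative control.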

[2] = molecular target: Myc proto-oncogene protein (Homo sapiens) (UniProt P01106); experiment: ATG_Myc_CIS: Attagene CIS-FACTORIAL HepG2 Assay for human Myelocytomatosis (Myc) Proto-Oncogene Transcription Factor (AID 2282990); details: HepG2, Attagene cis-reporter transcription factor activity; actives raise or lower the signal
Chain of Myc proto-oncogene protein (Homo sapiens) (P01106 whole entry, looked up, the tested form may be a part): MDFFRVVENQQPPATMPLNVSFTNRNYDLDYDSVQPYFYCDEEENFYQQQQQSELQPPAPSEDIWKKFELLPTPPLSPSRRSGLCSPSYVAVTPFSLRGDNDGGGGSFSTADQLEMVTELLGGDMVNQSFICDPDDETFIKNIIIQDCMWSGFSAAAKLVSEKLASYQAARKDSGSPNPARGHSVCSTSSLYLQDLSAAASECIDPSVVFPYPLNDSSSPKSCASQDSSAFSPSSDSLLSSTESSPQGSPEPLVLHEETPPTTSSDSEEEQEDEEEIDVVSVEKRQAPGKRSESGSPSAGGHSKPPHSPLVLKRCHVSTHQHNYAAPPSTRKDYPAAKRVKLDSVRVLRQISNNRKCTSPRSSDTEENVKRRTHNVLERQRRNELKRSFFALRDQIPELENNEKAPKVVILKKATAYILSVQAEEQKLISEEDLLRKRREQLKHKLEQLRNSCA
How it was run: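 After 24 h chemical treatment of HepG2 cells carrying multiplexed cis-regulated reporter constructs, reporter transcripts quantified by RT-PCR and capillary electrophoresis of fluorescent fragments. Gain or loss fitted against DMSO baseline.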

[3] = ATG_NF_kB_CIS: Attagene CIS-FACTORIAL HepG2 Assay for human Nuclear Factor Kappa B (NF-kB) (AID 2282991); details: HepG2 Attagene cis-factorial NF-kB reporter mRNA; actives raise or lower the signal
How it was run: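 Measures mRNA induction of an NF-kB-responsive cis-element reporter in HepG2 cells transfected with multiple reporter units, sampled 24 h post-dosing; quantified by fluorescence after RT-PCR and capillary electrophoresis, fitted for activation or inhibition against DMSO.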

[4] = ATG_NRF2_ARE_CIS: Attagene CIS-FACTORIAL HepG2 Assay for human Nuclear Factor Erythroid 2 Related Factor 2 (NFR2) response to Antioxidant Response Elements (ARE) (AID 2282992); details: HepG2 Attagene ARE/NRF2 reporter, transcription factor activity; actives raise or lower the signal;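 as to AC50: reporter mRNA level measured by RT-PCR and capillary electrophoresis fluorescence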
How it was run: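 Transient MRTU transfection of HepG2; 24 h compound exposure; TriZol RNA, RT with oligo(dT), PCR, 6-FAM primer extension, HpaI cut, CE. Bidirectional fit vs DMSO.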

[5] = ATG_Oct_MLP_CIS: Attagene CIS-FACTORIAL HepG2 Assay for human Octamer-Binding Transcription Factor (Oct) (AID 2282993); details: HepG2 Attagene cis-factorial Oct reporter, mRNA; actives raise or lower the signal
How it was run: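 HepG2, transient MRTU transfection, cis promoter elements; 24 h dosing; RT-PCR/CE fluorescence read-out of reporter mRNA; fit both directions vs DMSO.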

[6] = molecular target: Cellular tumor antigen p53 (Homo sapiens) (UniProt P04637); experiment: ATG_p53_CIS: Attagene CIS-FACTORIAL HepG2 Assay for human p53 Transcription Factor (AID 2282994); details: HepG2 p53 cis-element reporter, Attagene mRNA; actives raise or lower the signal
Chain of Cellular tumor antigen p53 (Homo sapiens) (P04637 whole entry, looked up): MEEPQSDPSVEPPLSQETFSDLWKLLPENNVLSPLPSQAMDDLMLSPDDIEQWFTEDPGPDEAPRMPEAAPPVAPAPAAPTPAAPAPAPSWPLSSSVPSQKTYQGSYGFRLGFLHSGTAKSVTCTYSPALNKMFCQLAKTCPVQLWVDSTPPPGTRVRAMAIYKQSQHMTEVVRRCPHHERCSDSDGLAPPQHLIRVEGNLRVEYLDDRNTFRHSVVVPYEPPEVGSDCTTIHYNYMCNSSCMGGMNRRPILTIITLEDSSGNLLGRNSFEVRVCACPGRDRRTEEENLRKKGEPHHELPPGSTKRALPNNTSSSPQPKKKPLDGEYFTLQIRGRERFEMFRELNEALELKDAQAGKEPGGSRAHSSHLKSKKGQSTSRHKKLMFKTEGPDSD
How it was run: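 HepG2, transient MRTU transfection (cis promoter elements, endogenous TFs); 24 h dosing; RNA isolation, RT-PCR, 6-FAM primer extension, HpaI digest, CE fluorescence; bidirectional fit vs DMSO.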

[7] = molecular target: human Peroxisome Proliferator-activated Receptor delta (PPARd), PPARD (gene 5467) (UniProt Q03181); experiment: ATG_PPARd_TRANS: Attagene TRANS-FACTORIAL HepG2 Assay for human Peroxisome Proliferator-activated Receptor delta (PPARd) (AID 2283002; active = hit-call score of the fitted dose curve at least 0.9, where 1 is the maximum)
Chain of human Peroxisome Proliferator-activated Receptor delta (PPARd), PPARD (gene 5467) (Q03181 whole entry, looked up, the tested form may be a part): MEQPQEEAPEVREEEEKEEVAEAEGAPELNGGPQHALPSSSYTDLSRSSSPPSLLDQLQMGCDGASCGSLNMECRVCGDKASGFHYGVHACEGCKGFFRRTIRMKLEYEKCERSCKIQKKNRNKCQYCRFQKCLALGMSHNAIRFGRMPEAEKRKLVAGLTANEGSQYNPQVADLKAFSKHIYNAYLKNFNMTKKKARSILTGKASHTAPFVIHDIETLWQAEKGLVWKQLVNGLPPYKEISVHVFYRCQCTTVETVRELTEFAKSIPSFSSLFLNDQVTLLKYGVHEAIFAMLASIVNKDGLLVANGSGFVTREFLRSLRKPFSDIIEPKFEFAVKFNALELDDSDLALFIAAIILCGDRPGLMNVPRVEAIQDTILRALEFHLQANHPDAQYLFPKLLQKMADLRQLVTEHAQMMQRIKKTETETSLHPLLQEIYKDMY
How it was run: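 Read-out is induced reporter mRNA, quantified by RT-PCR with fluorescent labelling and capillary electrophoresis after 24 h dosing. Cells are HepG2 transiently carrying multiple GAL4-UAS reporter units driven by exogenous NR-GAL4 chimeras; DMSO serves as baseline.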

[8] = molecular target: human RAR-related Orphan Receptor beta (RORb), RORB (gene 6096) (UniProt Q92753); experiment: ATG_RORb_TRANS: Attagene TRANS-FACTORIAL HepG2 Assay for human RAR-related Orphan Receptor beta (RORb) (AID 2283010; active = hit-call score of the fitted dose curve at least 0.9, where 1 is the maximum)
Chain of human RAR-related Orphan Receptor beta (RORb), RORB (gene 6096) (Q92753 whole entry, looked up, the tested form may be a part): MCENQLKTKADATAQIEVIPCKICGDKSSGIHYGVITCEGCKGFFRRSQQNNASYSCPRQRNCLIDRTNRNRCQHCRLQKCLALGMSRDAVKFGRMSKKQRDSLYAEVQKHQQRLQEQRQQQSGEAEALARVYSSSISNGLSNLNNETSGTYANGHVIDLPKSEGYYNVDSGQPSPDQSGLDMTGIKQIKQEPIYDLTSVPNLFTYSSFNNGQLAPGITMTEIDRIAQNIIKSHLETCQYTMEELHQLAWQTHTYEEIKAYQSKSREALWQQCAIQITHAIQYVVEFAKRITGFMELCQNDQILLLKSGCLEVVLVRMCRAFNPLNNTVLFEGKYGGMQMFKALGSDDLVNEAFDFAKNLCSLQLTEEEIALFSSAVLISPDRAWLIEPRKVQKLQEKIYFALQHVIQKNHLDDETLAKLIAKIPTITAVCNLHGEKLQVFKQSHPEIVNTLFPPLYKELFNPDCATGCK
How it was run: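 HepG2 cells transiently transfected with GAL4-UAS reporter units expressing chimeric NR-Gal4 protein; reporter mRNA measured 24 h after dosing by RT-PCR, 6-FAM labelling and capillary electrophoresis. Gain-of-signal fitted relative to DMSO baseline.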

[9] = molecular target: Nuclear respiratory factor 1 (Homo sapiens) (UniProt Q16656); experiment: ATG_NRF1_CIS: Attagene CIS-FACTORIAL HepG2 Assay for human Nuclear Respiratory Factor 1 (NRF1) Orphan Gene (AID 2282987); details: HepG2 NRF1 cis-element reporter, Attagene multiplex; actives raise or lower the signal
Chain of Nuclear respiratory factor 1 (Homo sapiens) (Q16656 whole entry, looked up, the tested form may be a part): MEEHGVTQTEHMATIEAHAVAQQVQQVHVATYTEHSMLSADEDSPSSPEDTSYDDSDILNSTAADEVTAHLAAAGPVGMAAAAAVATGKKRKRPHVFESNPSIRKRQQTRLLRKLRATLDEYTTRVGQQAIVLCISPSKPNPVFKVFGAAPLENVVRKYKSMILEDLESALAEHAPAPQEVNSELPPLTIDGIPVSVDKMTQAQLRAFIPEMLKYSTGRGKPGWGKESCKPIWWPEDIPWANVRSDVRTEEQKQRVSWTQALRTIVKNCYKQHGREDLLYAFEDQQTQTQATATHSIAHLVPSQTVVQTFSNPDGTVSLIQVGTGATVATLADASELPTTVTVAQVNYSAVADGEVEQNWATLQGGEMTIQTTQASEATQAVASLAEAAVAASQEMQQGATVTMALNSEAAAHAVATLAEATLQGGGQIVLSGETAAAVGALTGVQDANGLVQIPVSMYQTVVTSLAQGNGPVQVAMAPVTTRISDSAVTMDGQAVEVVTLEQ
How it was run: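 Cells (HepG2, transient MRTU transfection) are exposed to compound for 24 h, then RNA isolated and reporter mRNA amplified and fluorescently labelled. Fragments are separated by capillary electrophoresis; signal change is fitted bidirectionally relative to DMSO.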

[10] = molecular target: human Peroxisome Proliferator-activated Receptor alpha (PPARa), PPARA (gene 5465) (UniProt Q07869); experiment: ATG_PPARa_TRANS: Attagene TRANS-FACTORIAL HepG2 Assay for human Peroxisome Proliferator-activated Receptor alpha (PPARa) (AID 2283001; active = hit-call score of the fitted dose curve at least 0.9, where 1 is the maximum)
Chain of human Peroxisome Proliferator-activated Receptor alpha (PPARa), PPARA (gene 5465) (Q07869 whole entry, looked up, the tested form may be a part): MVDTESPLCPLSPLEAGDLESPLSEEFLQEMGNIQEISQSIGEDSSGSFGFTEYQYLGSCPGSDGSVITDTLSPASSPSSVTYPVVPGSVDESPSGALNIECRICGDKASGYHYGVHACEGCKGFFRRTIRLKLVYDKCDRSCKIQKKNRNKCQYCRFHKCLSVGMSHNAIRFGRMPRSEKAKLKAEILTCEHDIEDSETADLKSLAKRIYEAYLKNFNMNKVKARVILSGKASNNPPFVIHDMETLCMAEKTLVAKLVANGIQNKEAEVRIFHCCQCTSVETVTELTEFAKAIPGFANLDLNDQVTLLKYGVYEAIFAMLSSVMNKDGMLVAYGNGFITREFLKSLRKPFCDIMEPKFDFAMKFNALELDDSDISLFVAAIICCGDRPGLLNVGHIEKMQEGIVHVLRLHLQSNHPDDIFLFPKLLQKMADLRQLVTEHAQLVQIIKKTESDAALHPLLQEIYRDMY
How it was run: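 Read-out is fluorescence of reporter cDNA fragments resolved by capillary electrophoresis after RT-PCR. Human HepG2 liver cells carried transfected PPARa-Gal4 chimera and GAL4-UAS reporter units, treated 24 h; activity scored as increase over DMSO.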

[11] = molecular target: Nuclear receptor subfamily 1 group I member 2 (Homo sapiens) (UniProt O75469); experiment: ATG_PXR_TRANS: Attagene TRANS-FACTORIAL HepG2 Assay for human Pregnane X Receptor (PXR) (AID 2283008; active = hit-call score of the fitted dose curve at least 0.9, where 1 is the maximum)
Chain of Nuclear receptor subfamily 1 group I member 2 (Homo sapiens) (O75469 whole entry, looked up, the tested form may be a part): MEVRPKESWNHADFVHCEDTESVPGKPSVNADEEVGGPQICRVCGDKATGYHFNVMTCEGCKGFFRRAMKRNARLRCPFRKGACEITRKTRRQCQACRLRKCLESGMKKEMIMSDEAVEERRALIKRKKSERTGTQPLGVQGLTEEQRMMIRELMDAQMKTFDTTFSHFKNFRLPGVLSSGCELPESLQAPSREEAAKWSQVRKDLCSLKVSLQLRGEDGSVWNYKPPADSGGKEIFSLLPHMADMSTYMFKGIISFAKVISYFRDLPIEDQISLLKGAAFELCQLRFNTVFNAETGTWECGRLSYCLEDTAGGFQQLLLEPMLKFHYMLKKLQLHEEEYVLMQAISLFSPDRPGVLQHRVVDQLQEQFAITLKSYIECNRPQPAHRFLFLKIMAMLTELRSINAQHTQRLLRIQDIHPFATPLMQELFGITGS
How it was run: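 Read-out is fluorescence of labelled reporter cDNA fragments separated by capillary electrophoresis after RT-PCR and HpaI digestion. Source: HepG2 cells carrying PXR-GAL4/UAS reporter constructs, treated 24 h; activity fitted upward relative to DMSO.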

[12] = molecular target: Peroxisome proliferator-activated receptor gamma (Homo sapiens) (UniProt P37231); experiment: ATG_PPARg_TRANS: Attagene TRANS-FACTORIAL HepG2 Assay for human Peroxisome Proliferator-activated Receptor-gamma (PPARg) (AID 2283007; active = hit-call score of the fitted dose curve at least 0.9, where 1 is the maximum)
Chain of Peroxisome proliferator-activated receptor gamma (Homo sapiens) (P37231 whole entry, looked up, the tested form may be a part): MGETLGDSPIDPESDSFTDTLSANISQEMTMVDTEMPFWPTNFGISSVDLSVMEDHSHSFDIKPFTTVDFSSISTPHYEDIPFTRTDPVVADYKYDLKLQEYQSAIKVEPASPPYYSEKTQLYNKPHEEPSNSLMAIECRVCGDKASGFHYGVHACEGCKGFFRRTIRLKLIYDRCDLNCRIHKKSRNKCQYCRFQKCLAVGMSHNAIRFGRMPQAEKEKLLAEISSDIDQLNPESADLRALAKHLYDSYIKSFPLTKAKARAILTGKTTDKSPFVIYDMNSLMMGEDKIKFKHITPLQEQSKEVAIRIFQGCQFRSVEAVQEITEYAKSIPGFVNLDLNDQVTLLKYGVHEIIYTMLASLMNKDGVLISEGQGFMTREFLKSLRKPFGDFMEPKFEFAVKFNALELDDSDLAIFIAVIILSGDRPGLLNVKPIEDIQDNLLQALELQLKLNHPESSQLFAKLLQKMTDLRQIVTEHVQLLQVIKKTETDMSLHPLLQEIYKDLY
How it was run: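 Gain-of-signal endpoint relative to DMSO, derived from reporter mRNA levels quantified by RT-PCR and capillary electrophoresis. Cells were HepG2 transiently expressing a chimeric NR-Gal4 construct with GAL4-UAS reporters, exposed to chemicals for 24 h.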

[13] = BSK_3C_TissueFactor: BioMAP Diversity Plus: 3C Assay for Tissue Factor Biomarker Activity (AID 2282997); details: BioMAP 3C HUVEC, tissue factor biomarker readout; actives raise or lower the signal
How it was run: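 Human vascular primary cells (umbilical vein endothelium) received test chemical; Tissue Factor was determined by ELISA at 24 h, and both gain and loss of signal versus DMSO were fitted.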

[14] = BSK_3C_uPAR: BioMAP Diversity Plus: 3C Assay for Urokinase-type plasminogen activator receptor (uPAR) Biomarker Activity (AID 2282998); details: BioMAP 3C HUVEC, uPAR biomarker ELISA; actives raise or lower the signal
How it was run: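 A multiplexed primary-cell system built on human umbilical vein endothelium was used, with chemical present for 24 h before reading. Cell-surface uPAR was detected by ELISA; signal change in either direction counted against DMSO.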

[15] = BSK_4H_Eotaxin3: BioMAP Diversity Plus: 4H Assay for Eotaxin 3 Biomarker Activity (AID 2283000); details: primary human endothelial cells (HUVEC); actives raise or lower the signal;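 also: CCL26 protein level quantified by ELISA in parallel with SRB cytotoxicity check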
How it was run: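 Readout is Eotaxin-3 (CCL26) level by ELISA in primary human umbilical vein endothelial cells harvested 24 h after chemical exposure; activity fitted in both directions against DMSO control.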

[16] = read-out: Intercellular Adhesion Molecule 1 (ICAM1), ICAM1 (gene 3383); experiment: BSK_3C_ICAM1: BioMAP Diversity Plus: 3C Assay for Intercellular Adhesion Molecule 1 (ICAM1) Biomarker Activity (AID 2283003); details: primary human endothelial cells (HUVEC); actives raise or lower the signal
How it was run: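 HUVEC primary cells stimulated under 3C conditions; ICAM1 measured by ELISA 24 h after compound dosing. Curves fitted bidirectionally against the DMSO baseline. Overt cytotoxicity checked by SRB staining of parallel cultures.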

[17] = BSK_3C_Proliferation: Cell Proliferation Assessment in the BioMAP Diversity Plus: 3C Assay (AID 2283006); details: primary human endothelial cells (HUVEC);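 as to AC50: potency may reflect either rise or fall in cell number versus DMSO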
How it was run: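 Subconfluent HUVEC (3C system) cultured with chemical; relative cell number read at 48 h by sulforhodamine B total-protein staining (0.1% SRB after 10% TCA fixation, 560 nm). Bidirectional fit relative to DMSO.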

[18] = molecular target: human Retinoic Acid Receptor gamma (RARg), RARG (gene 5916) (UniProt P13631); experiment: ATG_RARg_TRANS: Attagene TRANS-FACTORIAL HepG2 Assay for human Retinoic Acid Receptor gamma (RARg) (AID 2283009; active = hit-call score of the fitted dose curve at least 0.9, where 1 is the maximum)
Chain of human Retinoic Acid Receptor gamma (RARg), RARG (gene 5916) (P13631 whole entry, looked up, the tested form may be a part): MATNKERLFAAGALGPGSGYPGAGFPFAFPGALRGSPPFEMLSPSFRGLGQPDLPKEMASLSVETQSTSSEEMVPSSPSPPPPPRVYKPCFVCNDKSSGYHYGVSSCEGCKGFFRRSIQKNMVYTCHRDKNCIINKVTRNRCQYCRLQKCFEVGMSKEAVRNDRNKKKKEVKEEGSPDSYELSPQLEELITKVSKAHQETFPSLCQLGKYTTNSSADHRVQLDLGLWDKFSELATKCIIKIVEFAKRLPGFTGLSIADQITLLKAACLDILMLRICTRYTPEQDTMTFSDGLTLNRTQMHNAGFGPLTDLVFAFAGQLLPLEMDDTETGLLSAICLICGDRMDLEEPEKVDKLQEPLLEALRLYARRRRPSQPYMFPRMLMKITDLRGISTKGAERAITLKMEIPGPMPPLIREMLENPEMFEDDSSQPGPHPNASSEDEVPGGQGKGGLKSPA
How it was run: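 HepG2 transiently transfected with GAL4-UAS reporter units and chimeric NR-Gal4 constructs; 24 h compound exposure. Reporter mRNA quantified by RT-PCR, FAM labeling, HpaI digestion and capillary electrophoresis; gain-of-signal versus DMSO.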

Measured: AC50

FC(F)(F)c1ccc(Cl)c(Cl)c1
inactive: [1] | [2] | [3] | [4] | [5] | [6] | [7] | [8]

CN(C)C(=O)Nc1ccccc1
inactive: [9] | [3] | [4] | [5] | [10] | [7] | [11]

CCCCCCCCCOS(=O)(=O)O
inactive: [9] | [2] | [4] | [5] | [6] | [10] | [11]
active: [12] 30.6 µM

NNC(=O)OCc1ccccc1
inactive: [9] | [2] | [3] | [5] | [10] | [7] | [12] | [11] | [8]

CC(C)COC(=O)c1ccccc1
inactive: [1] | [2] | [3] | [4] | [5] | [6] | [8]

[Cl][Dy]([Cl])[Cl]
inactive: [1] | [2] | [3] | [5] | [6] | [10] | [11]

CCCC(O)C(CC)CO (stereo not given)
inactive: [1] | [2] | [3] | [4] | [6] | [10] | [7]

O=C(O)C(F)(F)OC(F)(F)C(F)(F)OC(F)(F)C(F)(F)C(F)(F)C(F)(F)F
inactive: [13] | [14] | [15] | [16]
active: [14] 38.7 µM | [17] 54.5 µM and 48.8 µM

Cc1cc(O)c(C)c(C)c1O
inactive: [2] | [6] | [7] | [8]
active: [3] 50.7 µM | [4] 18.8 µM | [12] 32.4 µM

CCCCCC#CC(=O)OC
inactive: [5] | [6] | [10] | [7] | [11] | [8]
active: [3] 23.1 µM | [12] 12.9 µM

Nc1ccc(N)c([N+](=O)[O-])c1
not listed: [1] | [2] | [3] | [4] | [9] | [12]
inactive: all other assays above

CCC(C)(CCCC(C)C)OC(C)=O (stereo not given)
inactive: [1] | [2] | [4] | [5] | [6] | [10] | [7] | [11] | [8]
